Measured values published in PubChem BioAssay (NCI).
Several values for one entry are separate records, joined by “and”; a condition that tells them apart may be missing. Identical values can stand only once. Compounds without any hit were thinned out: in the full panel of roughly 79,000, 15% have a hit. Values without a mark were called inactive. Activity calls are given as the source filed them. No stated cut-off is given here; in the data, active means growth inhibition above about 70%; inactive means the rest.

Test: NCI Yeast Anticancer Drug Screen. Data for the bub3 strain (AID 167)
Details: S. cerevisiae bub3 mutant strain, at 5.0 µM (retest, dose inferred, filed as 0.5), hits give high values
Procedure: Growth inhibition of yeast strains with defined genetic alterations is measured as a screen for potential anti-cancer activity. Selected strains with alterations in DNA damage repair or cell cycle control were exposed to compounds and growth inhibition was measured relative to vehicle treated controls. The strain used in this assay is bub3

Structure (SMILES) | growth inhibition
COCC(C#N)NC1CC(OC2CC(O)(C(=O)CO)Cc3c(O)c4c(c(O)c32)C(=O)c2c(OC)cccc2C4=O)OC(C)C1O (stereo not given) | 43%
Cc1nnc2n1-c1ccc(Cl)cc1C(c1ccccc1)=[N+]([O-])C2 | -1%
CCC[CH2][Sn]1([CH2]CCC)[O]CC(CN2CCCCC2)[O]1 (stereo not given) | 34%
CCCCCCCC[As](C)(=O)O | -75%
CCC[CH2][Sn]([CH2]CCC)([O]C(=O)CCC(C)=O)[O]C(=O)CCC(C)=O | 89% (active)
COc1c[c]([Hg][O]C(C)=O)c(OC)c(NC(=O)CC(C)=O)[c]1[Hg][O]C(C)=O | 99% (active)
CC(=O)[CH-]C(C)=O.CC(=O)[CH-]C(C)=O.N=CC=N.[Sn+2] | 98% (active)
CCCCCCCC[N+]12CN3CN(CN(C3)C1)C2 | 1%
COS(=O)(=O)c1ccccc1 | 1%

Same assay, conditions: S. cerevisiae bub3 mutant strain, at 50.0 µM (retest, dose inferred, filed as 5.0), hits give high values

Structure (SMILES) | growth inhibition
COCC(C#N)NC1CC(OC2CC(O)(C(=O)CO)Cc3c(O)c4c(c(O)c32)C(=O)c2c(OC)cccc2C4=O)OC(C)C1O (stereo not given) | 98% (active)
Cc1nnc2n1-c1ccc(Cl)cc1C(c1ccccc1)=[N+]([O-])C2 | -1%
CCC[CH2][Sn]1([CH2]CCC)[O]CC(CN2CCCCC2)[O]1 (stereo not given) | 96% (active)
CCCCCCCC[As](C)(=O)O | -71%
CCC[CH2][Sn]([CH2]CCC)([O]C(=O)CCC(C)=O)[O]C(=O)CCC(C)=O | 99% (active)
COc1c[c]([Hg][O]C(C)=O)c(OC)c(NC(=O)CC(C)=O)[c]1[Hg][O]C(C)=O | 96% (active)
CC(=O)[CH-]C(C)=O.CC(=O)[CH-]C(C)=O.N=CC=N.[Sn+2] | 99% (active)
CCCCCCCC[N+]12CN3CN(CN(C3)C1)C2 | -25%
COS(=O)(=O)c1ccccc1 | 39%

Same assay, conditions: S. cerevisiae bub3 mutant strain, at 50.0 µM, hits give high values

Structure (SMILES) | growth inhibition
COC1/C=C/C=C(/C)Cc2cc(O)c(Cl)c(c2)N(C)C(=O)CC(OC(=O)C(C)C)C2(C)OC2C(C)C2CC1(O)NC(=O)O2 (stereo not given) | -6.2%
Clc1cc[c]([Sn]([Cl])([c]2ccc(Cl)cc2)[c]2ccc(Cl)cc2)cc1 | 97.5% (active)
COC(C(=O)C(O)C(C)O)C1Cc2cc3cc(OC4CC(OC(C)=O)C(OC5CC(O)C(OC)C(C)O5)C(C)O4)cc(O)c3c(O)c2C(=O)C1OC1CC(OC2CC(OC3CC(C)(O)C(OC(=O)C(C)C)C(C)O3)C(O)C(C)O2)C(O)C(C)O1 (stereo not given) | -19.4% and 35.5%
O=P(O)(O)C(O)c1ccccc1 (stereo not given) | -19.2%
C=CCc1cc(C=C(C#N)C#N)cc(OC)c1O | 9.05%
Cc1nn(C)pc1P(C)(=S)n1nc(N(C)C)np1 (stereo not given) | -7.55%
COC1OC2COC(c3ccccc3)OC2C2N=C(N)N([N+](=O)[O-])C12OS(C)(=O)=O (stereo not given) | -3.6%
COCC(C#N)NC1CC(OC2CC(O)(C(=O)CO)Cc3c(O)c4c(c(O)c32)C(=O)c2c(OC)cccc2C4=O)OC(C)C1O (stereo not given) | 92.1% (active)
Cc1nnc2n1-c1ccc(Cl)cc1C(c1ccccc1)=[N+]([O-])C2 | 7.45%
CCC[CH2][Sn]1([CH2]CCC)[O]CC(CN2CCCCC2)[O]1 (stereo not given) | 88% (active)
Cc1ccc(OP(Oc2ccc(C)cc2)Oc2ccc(C)cc2)cc1 | 29.4%
CCCCCCCC[As](C)(=O)O | -12.1%
CCCCCCCNC(=O)CBr | 41.2%
O=c1[nH]cc(CCl)c(=O)[nH]1 | 4.85%
CCC[CH2][Sn]([CH2]CCC)([O]C(=O)CCC(C)=O)[O]C(=O)CCC(C)=O | 88.4% (active)
COc1ccc2c(c1O)C1=CC(=O)CCC13CCN(C)C3C2 (stereo not given) | 8.1% and 2.4%
c1ccc(-c2ccc[n+](CCC[n+]3cccc(-c4ccccn4)c3)c2)nc1 | -5.75%
COc1c[c]([Hg][O]C(C)=O)c(OC)c(NC(=O)CC(C)=O)[c]1[Hg][O]C(C)=O | 90.8% (active)
CC(=O)[CH-]C(C)=O.CC(=O)[CH-]C(C)=O.N=CC=N.[Sn+2] | 93.3% (active)
CCCCCCCC[N+]12CN3CN(CN(C3)C1)C2 | 31.8%
COS(=O)(=O)c1ccccc1 | -4.55%
CCN(CC)CCc1ccccn1 | -14.4%
